Laboratory results from PubChem BioAssay AID1220 (Sanford-Burnham Center for Chemical Genomics, 2008).
The campaign covered roughly 190,000 compounds. About 1,300 (0.68%) were called active. The entries come from a sample that favours actives as a whole. A number with no mark means an inactive call. Rule as the data show it: active = inhibition above about 50%; inactive = the rest.

The molecules below were run against Mannose-6-phosphate isomerase (Homo sapiens) (UniProt P34949) (assay: MPI inhibition at elevated mannose 6-phosphate – biochemical, fluorescence intensity, high mannose 6-phosphate, primary screen (AID 1220)). Details: recombinant PMI enzyme, coupled fluorescence intensity; at 20 µM; hits give high values.
Chain of Mannose-6-phosphate isomerase (Homo sapiens) (P34949 whole entry, looked up): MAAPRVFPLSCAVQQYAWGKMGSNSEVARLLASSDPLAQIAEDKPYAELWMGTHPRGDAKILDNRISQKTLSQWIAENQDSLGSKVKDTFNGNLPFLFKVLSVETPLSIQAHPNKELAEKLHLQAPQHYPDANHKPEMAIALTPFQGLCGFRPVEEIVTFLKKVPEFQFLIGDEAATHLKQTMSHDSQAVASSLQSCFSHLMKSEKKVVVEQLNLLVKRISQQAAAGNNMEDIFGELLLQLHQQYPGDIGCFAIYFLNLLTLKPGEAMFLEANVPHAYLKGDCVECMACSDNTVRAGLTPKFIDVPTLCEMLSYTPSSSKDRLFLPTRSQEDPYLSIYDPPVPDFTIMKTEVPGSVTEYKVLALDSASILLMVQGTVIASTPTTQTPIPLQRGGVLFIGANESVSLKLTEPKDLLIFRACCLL
In the case of `CC(=O)N1CC(c2ccccc2)C(c2ccc(Cl)cc2)=N1` (configuration not stated), the inhibition was 11.8%.
In the case of `CCC(=O)NC(c1ccc(OC)cc1)c1c(O)ccc2ccccc12` (configuration not stated), the inhibition was 44.2%.
Work on `Cn1c(SCC(=O)N/N=C/c2ccco2)nc2ccccc21` yielded an inhibition of 3.4%.
`COc1cc(/C=C2/CCc3ccccc3C2=O)cc(OC)c1OC` showed an inhibition of 23.1%.
With `Cc1cc2ncn(CCOc3ccccc3C#N)c2cc1C` the inhibition was 0.3%.
`CCOC(=O)c1c(C)oc2c1c(C(c1cccnc1)N1CCOCC1)c(O)c1ccccc12` (configuration not stated) was tested, and the inhibition was 58% (active).
Molecule `CSc1ccccc1NC(=O)COc1ccc(Cl)cc1` has an inhibition of 3.4%.
With `O=C(NCc1ccc(N2CCCC2=O)cc1)c1cn(CCc2ccccc2)nn1` the inhibition was 3.8%.
With `S=C(Nc1ccc(Cl)cc1)Nc1cccc2cnccc12` the inhibition was 12.2%.
For `Cc1ccc(-c2nc(N)sc2C)cc1`, the inhibition was -10.2%.
`Cc1cc(C)c(S(=O)(=O)Nc2cc(SCC(=O)O)c(O)c3ccccc23)cc1C` was tested, and the inhibition was 21.6%.
Work on `Cc1ccccc1C(=O)NC1CCN(Cc2nnnn2Cc2ccc(F)cc2)CC1` yielded an inhibition of 4.6%.
`COc1ccc(CCNC(=O)CCC(=O)Nc2nnc(C(C)C)s2)cc1OC` showed an inhibition of 3.2%.
With `Clc1ccc(CNc2ccccc2NCc2ccc(Cl)nc2)cn1` the inhibition was 53.8% (active).
In the case of `Cc1cc2cc(C=C(C#N)C#N)c(Cl)nc2cc1C`, the inhibition was 54.1% (active).
In the case of `CC1CC(C)CN(CC(=O)c2cccs2)C1` (configuration not stated), the inhibition was -20.3%.
`CCOC(=O)C1(Cc2ccccc2C)CCCN(Cc2cc(OC)c(O)c(OC)c2)C1` (configuration not stated) was tested, and the inhibition was 65.5% (active).
Molecule `OC(COc1ccc2c(c1)OCO2)CN1CCN(c2ccc(F)cc2)CC1` (configuration not stated) has an inhibition of -1%.
`COc1cc(C(=O)OCCNC(=O)c2ccncc2)cc(OC)c1OC` showed an inhibition of -20%.
In the case of `CC1=CC(C)(C)Nc2ccc(OC(=O)c3ccco3)cc21`, the inhibition was 52% (active).
For `COc1ccc(Oc2ccccc2C#N)cc1`, the inhibition was 4.7%.
For `COc1ccc2nc(SC)c(C#N)cc2c1`, the inhibition was 52.1% (active).
In the case of `CCCOc1ccc(C(=O)c2nc3c(n2O)CCCC3)cc1`, the inhibition was -4.1%.
With `O=C(Cn1nc(C(F)(F)F)c2c1CCC2)NCc1ccc(Cl)cc1` the inhibition was -8.7%.
`COCCCNC(=O)c1cc(C(=O)c2c(-c3c(Cl)cccc3Cl)noc2C)c[nH]1` gave an inhibition of -2.4%.
With `CC(C)c1ccc(C2CC(=O)N3CN(C)CSC3=C2C#N)cc1` (configuration not stated) the inhibition was 28.9%.
In the case of `CC(SC1CCCC1)C(=O)Nc1ccnn1C(C)C` (configuration not stated), the inhibition was -2.4%.
`CCc1nc2ccccc2c(C(=O)Oc2cccc3cccnc23)c1C` was tested, and the inhibition was 7.3%.
With `COc1cc(/C=C/C(=O)Nc2cc(S(=O)(=O)N3CCOCC3)ccc2N2CCCC2)cc(OC)c1OC` the inhibition was 19.5%.
In the case of `COc1ccc2c(c1)OC13CCN(C)CC1C2C(C(=O)c1ccc(F)cc1)C(=O)N3` (configuration not stated), the inhibition was -3.5%.
In the case of `COC(=O)c1nc2cc3c(cc2c(C)c1C(=O)OC)OCO3`, the inhibition was -5.6%.
`CCCn1nc(C(=O)NCc2ccccn2)c2ccccc2c1=O` showed an inhibition of -1.4%.
`O=c1oc(-c2ccccc2NS(=O)(=O)c2ccccc2)nc2ccccc12` gave an inhibition of -2.5%.
With `Cc1ccc2cccc(N=Cc3c(C)[nH]n(-c4ccccc4)c3=O)c2n1` the inhibition was -9.8%.
`Cn1c(=O)c(-c2ccccc2)nc2ccccc21` was tested, and the inhibition was 4.9%.
`O=C(N/N=C\c1ccc([N+](=O)[O-])o1)C1COc2ccccc2O1` (configuration not stated) gave an inhibition of 21.3%.
`Cc1[nH][nH]c(=O)c1C(c1c(C)[nH][nH]c1=O)c1cn(C)c2ccccc12` was tested, and the inhibition was 54.8% (active).
With `COc1cc(C(=O)NCCC(=O)N2CCN(C)CC2)cc(OC)c1OC` the inhibition was -1%.
Work on `CCOc1ccc(C(CC(=O)O)NC(=O)c2cccs2)cc1OC` (configuration not stated) yielded an inhibition of -10.3%.
Molecule `O=C(Cn1cncn1)NCc1ccc(Cl)cc1` has an inhibition of -13.3%.
Molecule `O=C(O)c1ccccc1OC(=O)C12CC3CC(CC(C3)C1)C2` has an inhibition of 2.3%.
In the case of `CCc1ccc(Nc2nnc(SCC(=O)Nc3sccc3C(N)=O)s2)cc1`, the inhibition was 11.1%.
Molecule `CC1=C(C)C(=O)C(N2CCOCC2)=CC1=O` has an inhibition of -17.5%.
`Cc1cccc(C)c1NC(=O)CSc1nnc(Cc2ccccc2)o1` was tested, and the inhibition was -13.2%.
Work on `O=C(Nc1ccc(F)cc1)N1CCOCC1` yielded an inhibition of 1.9%.
For `N#CC1=C2SCN(c3ccccc3)CN2C(=O)CC1c1c(Cl)cccc1Cl` (configuration not stated), the inhibition was 23.8%.
With `CCOc1cc(-c2noc(CCCC(N)=O)n2)cc(Br)c1OC` the inhibition was 15.3%.
`COc1ccc(C(CNC(=O)CCOc2ccccc2)N(C)C)cc1` (configuration not stated) showed an inhibition of -3.8%.
Work on `CCOc1ccc2nc(NS(=O)(=O)c3ccc4c(c3)n(C)c(=O)n4C)sc2c1` yielded an inhibition of -21%.
With `O=C(NC(c1ccccc1)c1ccccc1)C1(c2cccs2)CCOCC1` the inhibition was -1.3%.
For `COc1ccc(C(=O)/C=C/c2ccc(OC)c(O)c2)c(F)c1`, the inhibition was 62.5% (active).
`CC(C)CC(=O)O/N=C1\C(=O)N(Cc2ccc(Cl)cc2)c2ccc([N+](=O)[O-])cc21` showed an inhibition of 22.3%.
`COc1ccccc1NC(=O)Nc1ccc2[nH]c(=O)[nH]c2c1` gave an inhibition of 6.1%.
`CCCCCCn1c(=O)[nH]c2nc3cc(N)ccc3nc2c1=O` was tested, and the inhibition was 24%.
`Cn1c(/N=C/c2cc(Cl)ccc2O)nc2ccccc21` gave an inhibition of 49.3%.
`COc1ccc(N=Cc2sc(O)c3ccccc23)cc1` was tested, and the inhibition was 8.8%.
`COC(=O)c1[nH]c2ccccc2c1NC(=O)CNC1CCCCC1` gave an inhibition of 11.8%.
`Cc1cc(C)nc(N2N=C(C(C)(C)C)CC2=O)n1` was tested, and the inhibition was -15%.
Molecule `COc1cccc(OC)c1C(=O)Oc1ccc2c(c1)O/C(=C\c1ccncc1)C2=O` has an inhibition of 7.7%.
`O=C(NCCN1CCCCC1)c1cc(OCC(F)(F)F)ccc1OCC(F)(F)F` gave an inhibition of 7.9%.
With `O=C(NCc1ccccc1)C1=C[C@@H](c2coc3ccccc3c2=O)C[C@@H](OCCCCO)O1` the inhibition was 8.5%.
With `Cc1ccc(S(=O)(=O)N2CCCC2C(=O)Nc2nc3ccccc3s2)cc1` (configuration not stated) the inhibition was 17.6%.
With `Cc1c(NC(=O)CN2CCN(c3ccc(O)cc3)CC2)c(=O)n(-c2ccccc2)n1C` the inhibition was 53% (active).
Molecule `CC(C)(C)c1ccc(C(=O)NNc2cc(N3CCOCC3)nc(N3CCOCC3)n2)cc1` has an inhibition of 48.8%.
Molecule `CCCCCCC(=O)N=Nc1c(O)[nH]c2ccc([N+](=O)[O-])cc12` has an inhibition of 1.3%.
For `CCOC(=O)Cc1nnc(-c2ccccc2)o1`, the inhibition was 40.2%.
`O=S(=O)(NC1CCCCC1Sc1ncccn1)c1ccc(Cl)cc1` (configuration not stated) was tested, and the inhibition was -26%.
Molecule `CCCn1cc(S(=O)(=O)CC(=O)Nc2ccc(OCC)cc2)c2ccccc21` has an inhibition of 17.3%.
`Cc1ccc(NCc2ccccc2)cc1` gave an inhibition of 9.2%.
In the case of `Cc1n[nH]c(C)c1Sc1ccccc1N=Cc1cc(Cl)cc([N+](=O)[O-])c1O`, the inhibition was 0.8%.
`Cc1cccc2cc(CN(CCCN(C)C)C(=S)NCCc3ccccc3)c(=O)[nH]c12` gave an inhibition of -1.6%.
Work on `CC(=O)Nc1ccc(S(=O)(=O)Nc2c(C)n(C)n(-c3ccccc3)c2=O)cc1` yielded an inhibition of 4.8%.
In the case of `CCOc1ccc(N(Cc2cc3cc(OC)ccc3[nH]c2=O)C(=O)C2CCCO2)cc1` (configuration not stated), the inhibition was 13.8%.
`O=[N+]([O-])c1ccc(N2CCCCC2)cc1N1CCOCC1` was tested, and the inhibition was 4.6%.
Molecule `COc1ccc(O)c(/C=N/NC(=O)c2ccc(CSc3nc(C)cc(C)n3)cc2)c1` has an inhibition of -12.2%.
`CCOC(=O)c1c(NC(=O)c2cccs2)sc2c1CC(C)(C)OC2` gave an inhibition of 21.6%.
Work on `Cc1cc(S(=O)(=O)Nc2ccc(F)cc2)c(C)s1` yielded an inhibition of 5%.
`COc1ccc(C(=O)CCNc2ccc3c(c2)OCCO3)cc1` was tested, and the inhibition was 58% (active).
Work on `COc1ccc(OC)c(C2CC(=O)N3CN(c4cccc(Cl)c4)CSC3=C2C#N)c1` (configuration not stated) yielded an inhibition of 35%.
With `CN(Cc1ccon1)C(=O)CC1C(=O)NCCN1CC(C)(C)C` (configuration not stated) the inhibition was 35.3%.
For `COc1ccc(CCn2nnnc2C(CC(C)C)N2CCN(c3ncccn3)CC2)cc1OC` (configuration not stated), the inhibition was 7.5%.
Work on `COc1ccc(N2CCN(CC(=O)Nc3sccc3C#N)CC2)cc1` yielded an inhibition of 18.8%.
For `CCOC(=O)n1c(=O)n(Cc2ccc(Cl)c(Cl)c2)c2ccccc21`, the inhibition was 12.4%.
In the case of `O=C(Nc1ccccc1)c1cc2c(=O)c3ccccc3oc2nc1C(F)(F)F`, the inhibition was 4.4%.
With `CC(C)c1ccc(N2C(=O)CC(Sc3ncn[nH]3)C2=O)cc1` (configuration not stated) the inhibition was 22.4%.
For `COC(=O)C1=C(C)N(C)C(=O)NC1c1cc2c(cc1[N+](=O)[O-])OCO2` (configuration not stated), the inhibition was 42.7%.
`O=C1OCC(CO)(CO)N=C1NNc1cc(Cl)ccc1Cl` was tested, and the inhibition was -81.3%.
`CCN(C(=O)COc1cccnc1[N+](=O)[O-])C1CCS(=O)(=O)C1` (configuration not stated) was tested, and the inhibition was 43.2%.
With `COc1cc(/C=N/S(=O)(=O)CCc2ccccc2)cc(OC)c1O` the inhibition was 61.1% (active).
`COc1cc(C2C(C#N)=C(C)NC3=C2C(=O)CC(C)(C)C3)ccc1O` (configuration not stated) gave an inhibition of 3.8%.
In the case of `Nc1cc(OCC(F)(F)F)cc([N+](=O)[O-])c1`, the inhibition was -2.2%.
In the case of `CCOc1ccccc1NS(=O)(=O)c1c(C)noc1C`, the inhibition was 54.2% (active).
For `O=C1CN(C(=O)c2ccccc2)c2ccccc2N1`, the inhibition was 6.5%.
In the case of `Cc1ccc([N+](=O)[O-])cc1NC(=O)C[n+]1ccccc1`, the inhibition was 22.2%.
`CN(C)c1ccc(/C=C/C=N/Nc2nc(N3CCOCC3)nc(N3CCOCC3)n2)cc1` showed an inhibition of 8.9%.
`COc1ccc(NC(=O)CN2CCN(CC(=O)Nc3ccc4c(c3)OCO4)CC2)cc1` showed an inhibition of 0.8%.
`Cc1cc(C)cc(OCC(=O)OCCN2C(=O)c3ccccc3C2=O)c1` was tested, and the inhibition was 11.5%.
